Screening results deposited in PubChem BioAssay by Sanford-Burnham Center for Chemical Genomics.
Hits are enriched below; roughly 4% of the tested compounds scored in any of these assays.
NALP1 yeast inh: NALP1 inhibition; AID 2071; S. cerevisiae NALP1/ASC/caspase-1 growth, X-gal OD620, 72 h; 280,000 tested, 0.61% active; inhibition, % at 10 µM; in the data active = inhibition mostly above about 24%, no sharp cut-off; inactive = mostly below about 32%
NLRP3 yeast inh: NALP3 inhibition in yeast | inhibition, % at 10 µM | 330,000 tested, 0.39% active | Yeast reconstituted NLRP3/ASC/caspase-1, beta-gal luminescence, 24 h | AID 2825;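 active = inhibition of 50% or more; inactive = inhibition below 50%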
tim23-1 inh: inhibits growth of tim23-1 mutant yeast; S. cerevisiae tim23-1 growth, BacTiter-Glo luminescence, 24 h; inhibition, % at 20 µM; 330,000 tested, 1.3% active;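 active = growth inhibition of the mutant yeast at or above 50%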;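 note: temperature-sensitive mutant grown at 25 °C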
TIM10 inh: growth inhibitors of TIM10 yeast strain; inhibition, % at 10 µM; 330,000 tested, 1.4% active; AID 463195; S. cerevisiae TIM10 strain growth, BacTiter-Glo luminescence, 24 h;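 active = inhibition of 40% or more at the single tested concentration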;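 note: wild-type TIM10 isogenic control strain grown at permissive 25 °C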
tim10-1 inh: tim10-1 yeast growth inhibition; S. cerevisiae tim10-1 ts strain growth, BacTiter-Glo, 24 h; AID 463190; 330,000 tested, 2.2% active; inhibition, % at 20 µM;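 active = inhibition of at least 40%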;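 note: mutant grown at 25 °C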
NALP3 yeast conf: NALP3 inhibition confirmation in yeast. inhibition, % at 10 µM. yeast expressing human NALP3, luminescence. 1,300 tested, 81% active. shares compounds with NLRP3 yeast inh; in the data active = inhibition above about 48%
Casp1-ASC yeast: caspase-1-ASC yeast counter-screen hit; shares compounds with NLRP3 yeast inh; AID 488784; 1,000 tested, 66% active; yeast expressing Caspase-1-ASC, luminescence counter screen; inhibition, % at 10 µM
NALP3 retest: retest-confirmed inhibitor of NALP3 in yeast | shares compounds with NLRP3 yeast inh | inhibition, % at 10 µM | 1,000 tested, 53% active | yeast expressing human NALP3, luminescence read-out | AID 488794
Numbers stand for hits; - = inactive; . = no result given. Cut-off read from the data, not from the text of the source, unless noted: active = inhibition above about 50%; inactive = the rest.

SMILES	NALP1 yeast inh	NLRP3 yeast inh	tim23-1 inh	TIM10 inh	tim10-1 inh	NALP3 yeast conf	Casp1-ASC yeast	NALP3 retest
CSC1=NCCN1C(=O)Cc1ccc(F)cc1	-	-	-	-	-	.	.	.
CCSc1nc2sc3c(c2c(=O)n1-c1ccccc1)CCN(C)C3	-	51	-	-	-	66	-	-
CC(NC(=O)CSC(=S)N(C)C)C12CC3CC(CC(C3)C1)C2 (centres undefined)	-	.	.	.	.	.	.	.
FC(F)(F)c1cccc(N2CCc3cn[nH]c32)c1	.	97	-	-	-	99	99	97
CCn1c(SCC(=O)Nc2ncc(C(F)(F)F)cc2Cl)nnc1-c1ccccc1	.	-	-	-	-	.	.	.
O=C(O/N=C/c1ccc(Br)cc1)c1ccc(F)cc1	.	-	-	-	-	.	.	.
O=C(N/N=C/c1ccccc1F)NC12CC3CC(CC(C3)C1)C2	-	-	-	-	-	.	.	.
O=C(Cn1cc(S(=O)(=O)N2CCCC2)c(S(=O)(=O)N2CCCC2)c1)NCc1ccco1	-	-	-	-	-	.	.	.
Cc1ccccc1C(=O)Nc1nnc(-c2ccco2)s1	-	62	-	-	-	49	-	-
CSCCC(NC(=O)c1ccccc1)C(=O)NCCCSc1ccccc1 (centres undefined)	.	-	-	-	-	.	.	.
CCc1ccccc1NC(=O)c1cnn(-c2ccccc2)c1C	-	52	-	-	-	74	61	56
O=c1c2ccccc2nnn1Cc1ccc(Br)cc1	-	50	-	-	-	66	57	58
O=C(COc1ncnc2ccccc12)c1ccc2c(c1)OCCO2	-	53	-	-	-	69	-	-
CCC(=O)N1CCN=C1SCc1ccccc1	-	-	-	-	-	.	.	.
O=C(CNC(=O)N1CC(=O)Nc2ccccc21)NCCc1ccc(Cl)cc1	-	-	-	-	-	.	.	.
CC1CC(C)(C)N(C(=O)CN2C(=O)c3ccccc3C2=O)c2ccccc21 (centres undefined)	-	52	-	-	-	-	.	.
COc1ccc(CCNS(=O)(=O)c2c(C)[nH]c(C)c2C(=O)N2CCCCC2)cc1OC	-	-	-	-	-	.	.	.
CC(NC(=O)c1ccccc1Br)c1ccc2c(c1)CCCC2 (centres undefined)	-	57	-	-	-	70	52	-
CC1(C)[C@@H](O)CC[C@]2(C)C3C(O)C=C4[C@H]5C[C@@](C)(CO)CC[C@]5(C)CC[C@]4(C)[C@]3(C)CC[C@@H]12 (some centres undefined)	.	62	-	-	-	70	64	50
Cc1cccc(NC(=S)N(C)C)c1C	-	-	-	-	-	.	.	.
CCc1ccc(CNC(=O)c2ccc(OC3CCN(C(C)=O)CC3)c(OC)c2)nc1	-	-	-	-	-	.	.	.
Cn1c(NCc2cc(Br)ccc2O)nc2ccccc21	-	-	-	-	-	.	.	.
CC(C)CNC(=O)c1c2c(nc3ccccc13)-c1ccccc1CC2	-	-	-	-	-	.	.	.
C/C(=N\NC(=S)Nc1cccc(C)c1)c1ccco1	-	53	-	-	-	-	.	.
CC(C)COC(=O)N1CCN(S(=O)(=O)c2ccc3c(c2)CCC3)CC1	.	53	-	-	-	51	-	-
SMILES	NALP1 yeast inh	NLRP3 yeast inh	tim23-1 inh	TIM10 inh	tim10-1 inh	NALP3 yeast conf	Casp1-ASC yeast	NALP3 retest
O=C(CNC(=O)c1ccccc1)Oc1cccc(Cl)c1	.	-	-	-	-	.	.	.
CCOc1ccccc1N1CCN(C(=O)c2ccncc2)CC1	-	-	-	-	-	.	.	.
CC1CCN(c2ncnc3c2cnn3-c2ccccc2)CC1	-	53	-	-	-	60	-	-
CCCn1c(=O)c2sccc2n2c(CCCC(=O)NCC3CCCO3)nnc12 (centres undefined)	-	-	-	-	-	.	.	.
CC(Cc1ccccc1)(NC(=O)CN)c1ccccc1 (centres undefined)	63	91	-	-	-	96	94	93
O=C(NCc1ccc(F)cc1)c1cc(-c2cccs2)on1	-	51	-	-	-	69	-	-
CCc1nccn1-c1cc(C(C)(C)C)nc2c(-c3ccc(Cl)cc3)cnn12	-	-	-	-	-	.	.	.
Cn1c(-c2ccccc2)cc2c3no[n+]([O-])c3ccc21	-	53	-	-	-	61	63	59
CCOC(=O)C1=Nc2ccccc2C1=[N+]=[N-]	75	82	-	-	-	89	97	87
COc1ccc(-c2cc(-c3ccc(OC)cc3)[nH]n2)cc1	-	-	-	-	-	.	.	.
COc1cccc(/C=C2\Oc3cc(OC(=O)N4CCOCC4)ccc3C2=O)c1	-	-	-	-	-	.	.	.
O=C(NCCNCCO)c1c(O)c2cccc3c2n(c1=O)CCC3	-	53	-	-	-	63	-	-
CCC(C)n1c(SCC(=O)Nc2cc(C)on2)nc2ccccc2c1=O (centres undefined)	-	-	-	-	-	.	.	.
Cc1ccc(C)c(NC(=O)c2cnn(-c3ccccc3)c2C)c1	-	55	-	-	-	66	-	-
Cc1ccc(-c2nc(S(=O)(=O)c3ccc(C)cc3)c(N(C)C)o2)cc1	-	71	-	-	-	66	82	62
O=C1/C(=C/c2ccccn2)SC(=S)N1c1ccc(O)cc1	.	70	-	-	-	75	56	-
COc1cc(NC(=O)c2c(Cl)cnn2C)c(OC)cc1Cl	-	-	-	-	-	.	.	.
CC(=O)Nc1nc(C)c(C(C)=O)s1	-	-	-	-	-	.	.	.
CCOC(=O)/C(C#N)=C1/CCCCCN1C	-	-	-	-	-	.	.	.
N#C/C(=N\Nc1ccc(Cl)cc1)C(=O)c1ccsc1	-	55	-	-	-	-	.	.
O=C(Nc1nnc(CCc2ccccc2)s1)c1ccccc1	-	51	-	-	-	70	-	-
CN1/C(=C/c2cccc[n+]2CCO)Sc2ccccc21	-	-	-	-	-	.	.	.
Cc1ccc(C(=O)Cn2cnc3ccccc3c2=O)cc1	-	52	-	-	-	64	-	-
Cc1cc(N2CCCC2)ccc1/C=C1\NC(=S)N(C)C1=O	-	51	-	-	-	50	50	-
Cc1c(C(=O)Nc2cccc(F)c2)cnn1-c1ccccc1	-	55	-	-	-	72	71	64
CCS(=O)(=O)c1ccc2oc(Nc3ccc(OC)cc3)nc2c1	-	-	-	-	-	-	.	.
[O-][n+]1ccccc1/C=C/c1ccccc1	.	-	-	-	-	.	.	.
CC(=O)N[C@@H](Cc1c[nH]c2ccccc12)C(=O)OCc1cc(C(F)(F)F)cc(C(F)(F)F)c1	.	-	-	-	-	.	.	.
